Laboratory results as given in PubChem BioAssay (NCATS).
Inconclusive results are not listed. Calls of active or inactive are those of the source. Unless noted, the call rests on the fitted dose curve; in most records, active means well fitted curve in the direction sought with a large enough effect; inconclusive means small, poorly fitted or top-dose-only effect, or another doubt; inactive means no such curve, though single readings can be large; an effect the other way counts as inactive or inconclusive.

Tests used:
[1] = target: DNA repair nuclease/redox regulator APEX1 (Homo sapiens) (UniProt P27695); test: qHTS Validation Assay for Inhibitors of the Human Apurinic/apyrimidinic Endonuclease 1 (APE1) (AID 1705;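 further: TAMRA fluorescence gain over two minutes as APE1 cuts a quenched THF abasic duplex; series mostly up to about 57 µM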)
Summary of the method: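 Endonuclease activity of human APE1 is followed as dequenching when the enzyme incises a tetrahydrofuran abasic site in a short duplex labelled 5'-TAMRA/3'-BHQ-2 (50 nM final), after 15 min enzyme–compound preincubation at room temperature.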

[2] = Counterscreen for APE1 Inhibitors: Fluorescent Dye Displacement Validation Assay (AID 1707)
Summary of the method: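 Thiazole Orange (250 nM) bound to 50 nM TAMRA-labelled dsDNA with tetrahydrofuran abasic site; displacement by DNA-binding compounds lowers fluorescence. Buffer 50 mM Tris-HCl pH 7.5, 50 mM NaCl, 2 mM MgCl2, 0.01% Tween-20; endpoint read at 480/540 nm.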

[3] = target: Endonuclease 4 (Escherichia coli (strain K12)) (UniProt P0A6C1); test: Counterscreen for APE1 Inhibitors: qHTS Validation Assay for Inhibitors of Endonuclease IV (AID 1708)
Summary of the method: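 Enzymatic AP-site incision assay using a double-stranded THF substrate labelled with TAMRA and BHQ-2; released fluorescence signals activity. Enzyme 2 nM, substrate 50 nM, 15 min compound preincubation.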

[4] = target: Alpha-galactosidase A (Homo sapiens) (UniProt P06280); test: Counterscreen for Glucocerebrosidase Inhibitors: qHTS Assay for Human alpha-Galactosidase at pH 4.5 (AID 992)
Summary of the method: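 Human enzyme (2 nM) with 80 uM 4-methylumbelliferyl alpha-D-galactopyranoside in 50 mM citric acid, 0.005% Tween-20, pH 4.5, 20 min at room temperature. Compounds 0.7 nM–77 uM; fluorescence Ex 365/Em 440 after pH 10 stop; AC50 from Hill fits.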

[5] = target: alpha-glucosidase (Oryza sativa, rice) (UniProt Q653V4); test: Counterscreen for Glucocerebrosidase Inhibitors: qHTS Assay for Rice alpha-Glucosidase at pH 5.0 (AID 997)
Summary of the method: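 Rice alpha-glucosidase (4 nM final) with 400 uM 4-methylumbelliferyl-alpha-D-glucopyranoside in citrate buffer pH 5.0, 20 min at room temperature, stopped at pH 10; fluorescence 365/440 nm, compounds 0.7 nM–77 uM, AC50 from Hill fits.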

[6] = Validation of Assay for Modulators of Lamin A Splicing (AID 1459; active means well fitted curve in the direction sought with a large enough effect in the signal ratio; the % refers to the signal ratio;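 further: cells exposed to compound for two days before reading; ratio rise marks activators and ratio drop marks inhibitors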)
From the text: Hutchinson-Gilford Progeria Syndrome (HGPS) is a pediatric premature aging disease caused by a spontaneous mutation in the lamin A/C (LMNA) gene. The mutation activates a cryptic splice site in the LMNA pre-mRNA which results in production of a pre-lamin A protein that cannot be processed properly. The mutant protein accumulates in the nucleus and negatively affects numerous cellular functions. Correction of the splicing defect in HGPS patient cells using a targeted oligonucleotide (exo11) leads to reversal of the cellular disease phenotypes. […]
Bowen, W. P.; Wylie, P. G. Application of Laser-Scanning Fluorescence Microplate Cytometry in High Content Screening. […]
HeLa cells were prepared for the assay when they were 70-90% confluent. The cells were counted and resuspended in Opti-MEM I (no phenol red; Gibco), 2% FBS, 1% penicillin/ streptomycin (Gibco) at concentration of 120 cells/uL concentration. […]
5 uL of HeLa cells were plated in Aurora LoBase black clear bottom (cyclic-olefin polymer) 1536-well plates at a final density of 600 cells/well. […] Following incubation the plates were read on the Acumen Explorer using the 488 nm laser. […] The ratio of the total object intensity in PMT1 (500-530 nm emission; GFP) over PMT3 (575-640 nm emission; RFP) was calculated for analysis. […]

[7] = qHTS for differential inhibitors of proliferation of Plasmodium falciparum line GB4 (AID 1816);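 further: parasite growth measured after 72 h incubation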
[8] = qHTS for differential inhibitors of proliferation of Plasmodium falciparum line 3D7 (AID 1876);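 further: parasite growth measured after three days of culture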
[9] = qHTS for differential inhibitors of proliferation of Plasmodium falciparum line D10 (AID 1877);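 further: parasites grown with compound for 72 h before DNA staining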
[10] = qHTS for differential inhibitors of proliferation of Plasmodium falciparum line Dd2 (AID 1882);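 further: series mostly up to about 29 µM; compound exposure of 72 h on infected erythrocytes; nearly all actives have a fitted effect of over 65% in size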
Summary of the method: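 SYBR Green I DNA fluorescence read-out, ex 485/em 535 nm. Signals were normalized to 0.29 uM artemisinin and DMSO wells, then corrected using vehicle-only plates flanking each stack. Parasite growth ran 72 h in erythrocytes before lysis.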

Measured: outcome

Sequence of DNA repair nuclease/redox regulator APEX1 (Homo sapiens) (P27695 whole entry, looked up): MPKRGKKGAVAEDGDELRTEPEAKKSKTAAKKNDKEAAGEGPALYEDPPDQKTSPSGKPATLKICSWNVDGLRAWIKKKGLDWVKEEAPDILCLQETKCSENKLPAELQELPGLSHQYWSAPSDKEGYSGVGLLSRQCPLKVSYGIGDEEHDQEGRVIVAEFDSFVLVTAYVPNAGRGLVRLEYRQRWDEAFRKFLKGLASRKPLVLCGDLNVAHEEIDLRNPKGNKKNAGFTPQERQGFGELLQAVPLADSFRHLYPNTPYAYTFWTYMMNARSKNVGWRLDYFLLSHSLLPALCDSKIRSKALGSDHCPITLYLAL
Sequence of Alpha-galactosidase A (Homo sapiens) (P06280 whole entry, looked up): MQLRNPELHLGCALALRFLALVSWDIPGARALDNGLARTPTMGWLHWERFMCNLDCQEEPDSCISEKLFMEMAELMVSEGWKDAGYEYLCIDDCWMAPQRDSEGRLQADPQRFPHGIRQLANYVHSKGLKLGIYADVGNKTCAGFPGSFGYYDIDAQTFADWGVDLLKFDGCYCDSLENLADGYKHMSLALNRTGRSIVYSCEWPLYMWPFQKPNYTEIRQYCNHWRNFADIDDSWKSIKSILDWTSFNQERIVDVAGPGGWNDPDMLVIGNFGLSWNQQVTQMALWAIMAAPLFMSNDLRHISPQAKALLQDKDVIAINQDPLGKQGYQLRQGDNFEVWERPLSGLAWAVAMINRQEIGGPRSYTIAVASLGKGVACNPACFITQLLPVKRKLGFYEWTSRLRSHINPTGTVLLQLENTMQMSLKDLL

CC[C@H](CO)Nc1nc(NCc2ccccc2)c2ncn(C(C)C)c2n1
inactive: [1] | [2] | [3]

O=c1c2ccccc2nc2n1CCc1c-2[nH]c2ccccc12
inactive: all assays above
